Assay results reported in PubChem BioAssay (NCATS).
Results filed as inconclusive are left out. Entries that show only a call come without a potency. Calls of active or inactive are those of the source. The call rests on the fitted dose curve.

assay: Cytotoxicity counterscreen for inhibitors of SARS-CoV-2 cell entry (AID 1645845); settings: cell viability (SARS-CoV-2 entry assay cells); series mostly up to 57.1 µM; activity change, negative = cytotoxicity: at the top concentration; further: nearly all actives have a fitted effect of over 50% in size
Summary of the method: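 48 h compound treatment (after 1 h preincubation), HEK293-ACE2 cells, 37 C/5% CO2; ATP luminescence endpoint; normalized to cell wells and media blanks.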

Structure (SMILES) | Potency | activity change, negative = cytotoxicity | outcome
C[N+]1(C)[C@@H]2CC(OC(=O)[C@H](CO)c3ccccc3)C[C@H]1[C@@H]1O[C@@H]12 (stereo partly drawn) | inactive |  | 
CCCCCN(CCCOC)C(=O)C(CCC(=O)O)NC(=O)c1ccc(Cl)c(Cl)c1 (stereo not drawn) |  | 1.95% (inactive) | 
CCCCCC=CCC=CCCCCCCCC(=O)OCC |  | 0.856% (inactive) | 
O=C(NCCO[N+](=O)[O-])c1cccnc1 | inactive |  | 
COC(=O)C1=C(C)NC(C)=C(C(=O)OCCc2ccc(N3CCN(C(c4ccccc4)c4ccccc4)CC3)cc2)C1c1cccc([N+](=O)[O-])c1 (stereo not drawn) |  | -1.38% (inactive) | 
CSCC[C@H](NC(=O)[C@H](Cc1ccc(OS(=O)(=O)O)cc1)NC(=O)[C@@H](N)CC(=O)O)C(=O)NCC(=O)N[C@@H](Cc1c[nH]c2ccccc12)C(=O)N[C@@H](CCSC)C(=O)N[C@@H](CC(=O)O)C(=O)N[C@@H](Cc1ccccc1)C(N)=O |  |  | inactive
Nc1ccc(C(=O)O)cc1 |  |  | inactive
CCCCCCCCCCCCCCCCO |  |  | inactive
